Results published in publication PMC7862700, “An all-to-all approach to the identification of sequence-specific readers for epigenetic DNA modifications on cytosine”.

What was measured:
Assay in all cases: DAPPL (digital affinity profiling via proximity ligation, sequencing); 10 mM Tris-HCl pH 7.5, 50 mM NaCl, 1 mM DTT, 4% glycerol, room temperature, 30 min; GST-TFs on glutathione beads, 16-mer random dsDNA library, 0.1% formaldehyde crosslink after washing; high values mean tight binding
Conditions in all cases: protein: recombinant; tags: N-terminal GST; dsDNA, one strand shown
FLI1 = molecular target: T1, FLI1 (Homo sapiens, UniProt Q01543 1-452)
T1 sequence: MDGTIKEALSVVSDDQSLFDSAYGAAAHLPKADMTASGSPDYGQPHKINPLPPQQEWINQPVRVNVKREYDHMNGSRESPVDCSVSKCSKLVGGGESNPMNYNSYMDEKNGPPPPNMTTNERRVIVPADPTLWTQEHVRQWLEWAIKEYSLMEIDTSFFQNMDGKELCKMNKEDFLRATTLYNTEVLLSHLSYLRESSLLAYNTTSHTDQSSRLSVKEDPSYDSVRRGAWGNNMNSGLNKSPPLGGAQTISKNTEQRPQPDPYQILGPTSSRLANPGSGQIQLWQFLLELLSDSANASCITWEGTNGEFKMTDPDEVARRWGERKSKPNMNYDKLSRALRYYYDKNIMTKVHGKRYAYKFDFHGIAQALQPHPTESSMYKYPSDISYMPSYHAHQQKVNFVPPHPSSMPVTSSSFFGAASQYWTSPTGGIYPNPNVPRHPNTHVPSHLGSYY
Procedure, shortened: (§1)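 Yeast served to express human transcription factors as GST fusions, which were then captured on glutathione beads and labelled with DNA barcodes. Pooled with a tag-only sample, they were incubated with 200 nmole of a 16-mer random double-stranded DNA library for 30 min at room temperature in Tris/NaCl/DTT/glycerol buffer, washed, crosslinked with 0.1% formaldehyde, ligated by proximity, amplified by PCR and sequenced. Dividing each hexamer's read frequency for a factor by its frequency for the tag-only sample gives the binding signal.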

ELK1 = molecular target: T2, ELK1 (Homo sapiens, UniProt P19419 1-428)
T2 sequence: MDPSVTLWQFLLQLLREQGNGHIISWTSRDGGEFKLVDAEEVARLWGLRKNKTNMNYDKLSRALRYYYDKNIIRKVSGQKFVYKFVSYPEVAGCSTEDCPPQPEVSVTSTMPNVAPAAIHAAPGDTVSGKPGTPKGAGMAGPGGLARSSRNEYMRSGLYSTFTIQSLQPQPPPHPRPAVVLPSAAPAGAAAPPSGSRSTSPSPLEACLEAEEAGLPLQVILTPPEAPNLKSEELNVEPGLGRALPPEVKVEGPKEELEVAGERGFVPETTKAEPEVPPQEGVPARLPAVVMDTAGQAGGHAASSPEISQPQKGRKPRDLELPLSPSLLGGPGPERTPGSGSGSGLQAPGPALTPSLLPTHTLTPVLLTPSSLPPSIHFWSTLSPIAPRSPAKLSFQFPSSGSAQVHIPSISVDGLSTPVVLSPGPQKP
Procedure, shortened: as §1

ERG = molecular target: T3, ERG (Homo sapiens, UniProt P11308 1-479)
T3 sequence: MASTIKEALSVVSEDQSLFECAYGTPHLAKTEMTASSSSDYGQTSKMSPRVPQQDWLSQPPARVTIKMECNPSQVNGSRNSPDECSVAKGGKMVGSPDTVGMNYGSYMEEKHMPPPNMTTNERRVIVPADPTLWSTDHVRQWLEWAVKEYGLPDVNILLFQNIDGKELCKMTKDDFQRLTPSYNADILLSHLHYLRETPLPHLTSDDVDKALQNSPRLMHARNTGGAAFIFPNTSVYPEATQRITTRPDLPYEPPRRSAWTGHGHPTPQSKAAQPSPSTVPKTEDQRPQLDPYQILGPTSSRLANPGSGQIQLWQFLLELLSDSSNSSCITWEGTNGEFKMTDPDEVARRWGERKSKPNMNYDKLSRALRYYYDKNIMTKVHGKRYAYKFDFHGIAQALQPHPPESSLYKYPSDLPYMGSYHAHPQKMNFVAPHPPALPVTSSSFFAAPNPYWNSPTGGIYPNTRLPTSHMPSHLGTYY
Procedure, shortened: as §1

ELF1 = ELF1 (Homo sapiens, UniProt P32519 1-619)
Procedure, shortened: as §1

EHF = molecular target: T4, EHF (Homo sapiens, UniProt Q9NZC4 1-300)
T4 sequence: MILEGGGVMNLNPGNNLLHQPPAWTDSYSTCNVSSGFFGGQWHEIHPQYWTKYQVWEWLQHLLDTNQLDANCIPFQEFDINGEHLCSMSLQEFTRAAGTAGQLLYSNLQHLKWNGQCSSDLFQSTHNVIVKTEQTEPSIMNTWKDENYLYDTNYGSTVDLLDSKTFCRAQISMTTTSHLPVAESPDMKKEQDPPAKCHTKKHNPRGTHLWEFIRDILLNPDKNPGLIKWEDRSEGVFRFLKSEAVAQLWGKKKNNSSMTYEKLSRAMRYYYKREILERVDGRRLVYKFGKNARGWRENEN
Procedure, shortened: as §1

SPI1 = SPI1 (Homo sapiens, UniProt P17947 1-270)
Procedure, shortened: as §1

ELK3 = molecular target: T5, ELK3 (Homo sapiens, UniProt P41970 1-407)
T5 sequence: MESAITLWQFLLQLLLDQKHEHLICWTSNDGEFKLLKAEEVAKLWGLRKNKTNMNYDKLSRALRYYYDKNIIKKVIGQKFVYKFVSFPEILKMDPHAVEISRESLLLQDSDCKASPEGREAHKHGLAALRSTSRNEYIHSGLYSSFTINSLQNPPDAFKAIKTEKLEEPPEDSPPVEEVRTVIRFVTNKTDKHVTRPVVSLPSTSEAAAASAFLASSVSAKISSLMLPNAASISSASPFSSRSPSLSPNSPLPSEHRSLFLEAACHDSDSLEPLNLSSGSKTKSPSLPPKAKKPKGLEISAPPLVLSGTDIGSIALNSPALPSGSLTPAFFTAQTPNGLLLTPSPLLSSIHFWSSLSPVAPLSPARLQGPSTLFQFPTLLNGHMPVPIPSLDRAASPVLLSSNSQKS
Procedure, shortened: as §1

ELF4 = ELF4 (Homo sapiens, UniProt Q99607 1-663)
Procedure, shortened: as §1

ETV2 = molecular target: T6, ETV2 (Homo sapiens, UniProt O00321 1-342)
T6 sequence: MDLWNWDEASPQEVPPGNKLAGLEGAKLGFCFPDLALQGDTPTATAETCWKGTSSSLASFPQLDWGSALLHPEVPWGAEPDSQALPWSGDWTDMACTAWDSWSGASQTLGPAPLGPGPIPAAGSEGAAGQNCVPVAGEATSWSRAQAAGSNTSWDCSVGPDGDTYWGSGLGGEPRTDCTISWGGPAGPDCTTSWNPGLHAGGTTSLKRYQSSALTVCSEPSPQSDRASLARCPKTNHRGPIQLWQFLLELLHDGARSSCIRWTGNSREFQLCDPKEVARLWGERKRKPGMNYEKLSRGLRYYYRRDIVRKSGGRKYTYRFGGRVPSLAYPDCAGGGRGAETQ
Procedure, shortened: as §1

ETV3L = molecular target: T7, ETV3L (Homo sapiens, UniProt Q6ZN32 1-361)
T7 sequence: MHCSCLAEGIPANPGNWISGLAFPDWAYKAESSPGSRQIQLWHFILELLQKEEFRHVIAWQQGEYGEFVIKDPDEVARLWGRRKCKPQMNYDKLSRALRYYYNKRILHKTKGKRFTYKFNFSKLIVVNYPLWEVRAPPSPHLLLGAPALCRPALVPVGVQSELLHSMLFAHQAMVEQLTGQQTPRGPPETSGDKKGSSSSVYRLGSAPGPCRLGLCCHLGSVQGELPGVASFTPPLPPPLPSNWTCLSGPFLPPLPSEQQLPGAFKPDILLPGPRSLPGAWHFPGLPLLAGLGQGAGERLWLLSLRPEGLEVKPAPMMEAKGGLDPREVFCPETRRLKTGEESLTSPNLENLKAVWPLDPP
Procedure, shortened: as §1

ETV6 = ETV6 (Homo sapiens, UniProt P41212 1-452)
Procedure, shortened: as §1

GABPA = molecular target: T8, GABPA (Homo sapiens, UniProt Q06546 1-454)
T8 sequence: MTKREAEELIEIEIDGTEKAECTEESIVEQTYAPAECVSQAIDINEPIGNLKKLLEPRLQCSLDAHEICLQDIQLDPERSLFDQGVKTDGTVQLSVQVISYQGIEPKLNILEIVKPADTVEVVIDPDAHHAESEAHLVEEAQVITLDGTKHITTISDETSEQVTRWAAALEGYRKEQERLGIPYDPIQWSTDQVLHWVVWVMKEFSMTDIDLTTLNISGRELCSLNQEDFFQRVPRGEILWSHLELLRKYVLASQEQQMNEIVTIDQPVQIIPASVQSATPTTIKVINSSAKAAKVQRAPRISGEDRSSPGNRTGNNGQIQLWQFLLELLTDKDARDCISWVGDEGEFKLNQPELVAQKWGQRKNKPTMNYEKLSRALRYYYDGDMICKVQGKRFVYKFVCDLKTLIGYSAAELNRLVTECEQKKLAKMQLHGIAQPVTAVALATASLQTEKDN
Procedure, shortened: as §1

SPIB = SPIB (Homo sapiens, UniProt Q01892 1-262)
Procedure, shortened: as §1

ELK4 = molecular target: T9, ELK4 (Homo sapiens, UniProt P28324-2 1-405)
T9 sequence: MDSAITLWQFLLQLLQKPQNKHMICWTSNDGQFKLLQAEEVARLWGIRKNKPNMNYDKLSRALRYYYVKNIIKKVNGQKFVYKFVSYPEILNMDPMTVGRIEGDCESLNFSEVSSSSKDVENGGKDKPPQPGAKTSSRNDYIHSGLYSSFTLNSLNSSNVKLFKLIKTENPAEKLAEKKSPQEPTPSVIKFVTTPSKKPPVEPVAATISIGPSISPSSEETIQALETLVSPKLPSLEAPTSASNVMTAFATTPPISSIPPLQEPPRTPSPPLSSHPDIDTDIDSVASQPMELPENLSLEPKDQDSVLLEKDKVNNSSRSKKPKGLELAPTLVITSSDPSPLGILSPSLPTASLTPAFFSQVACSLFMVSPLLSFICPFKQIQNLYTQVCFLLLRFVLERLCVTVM
Procedure, shortened: as §1

ELF3 = molecular target: T10, ELF3 (Homo sapiens, UniProt P78545 1-371)
T10 sequence: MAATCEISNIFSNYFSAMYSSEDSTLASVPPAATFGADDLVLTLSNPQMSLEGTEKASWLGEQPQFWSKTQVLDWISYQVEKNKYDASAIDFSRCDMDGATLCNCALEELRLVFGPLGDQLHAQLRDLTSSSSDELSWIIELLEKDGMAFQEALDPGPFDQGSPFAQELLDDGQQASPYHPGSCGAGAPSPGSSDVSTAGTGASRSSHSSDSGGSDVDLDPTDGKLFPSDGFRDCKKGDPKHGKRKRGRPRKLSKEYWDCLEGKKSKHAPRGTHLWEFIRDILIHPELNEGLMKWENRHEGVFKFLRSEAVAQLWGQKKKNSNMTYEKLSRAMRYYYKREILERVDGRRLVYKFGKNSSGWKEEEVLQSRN
Procedure, shortened: as §1

ETV1 = ETV1 (Homo sapiens, UniProt P50549 1-477)
Procedure, shortened: as §1

Chain of ELF4 (Q99607 whole entry): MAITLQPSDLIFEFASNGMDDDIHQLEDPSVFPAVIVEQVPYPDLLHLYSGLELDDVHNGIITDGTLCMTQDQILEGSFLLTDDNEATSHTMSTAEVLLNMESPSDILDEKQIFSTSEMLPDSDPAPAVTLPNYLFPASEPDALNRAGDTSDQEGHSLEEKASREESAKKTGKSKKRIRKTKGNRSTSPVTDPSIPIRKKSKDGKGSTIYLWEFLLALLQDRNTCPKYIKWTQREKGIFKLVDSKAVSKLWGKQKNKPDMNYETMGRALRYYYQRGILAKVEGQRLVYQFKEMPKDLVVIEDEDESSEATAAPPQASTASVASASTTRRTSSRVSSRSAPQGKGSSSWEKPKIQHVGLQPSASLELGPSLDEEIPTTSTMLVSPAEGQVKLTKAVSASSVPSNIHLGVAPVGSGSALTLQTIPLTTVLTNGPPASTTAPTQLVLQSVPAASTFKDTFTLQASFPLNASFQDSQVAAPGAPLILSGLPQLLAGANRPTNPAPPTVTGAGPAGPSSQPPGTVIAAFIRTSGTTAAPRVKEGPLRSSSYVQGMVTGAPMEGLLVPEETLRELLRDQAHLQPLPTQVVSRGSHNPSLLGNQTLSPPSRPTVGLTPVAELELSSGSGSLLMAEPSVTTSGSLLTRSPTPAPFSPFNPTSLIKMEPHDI
Chain of ETV6 (P41212 whole entry): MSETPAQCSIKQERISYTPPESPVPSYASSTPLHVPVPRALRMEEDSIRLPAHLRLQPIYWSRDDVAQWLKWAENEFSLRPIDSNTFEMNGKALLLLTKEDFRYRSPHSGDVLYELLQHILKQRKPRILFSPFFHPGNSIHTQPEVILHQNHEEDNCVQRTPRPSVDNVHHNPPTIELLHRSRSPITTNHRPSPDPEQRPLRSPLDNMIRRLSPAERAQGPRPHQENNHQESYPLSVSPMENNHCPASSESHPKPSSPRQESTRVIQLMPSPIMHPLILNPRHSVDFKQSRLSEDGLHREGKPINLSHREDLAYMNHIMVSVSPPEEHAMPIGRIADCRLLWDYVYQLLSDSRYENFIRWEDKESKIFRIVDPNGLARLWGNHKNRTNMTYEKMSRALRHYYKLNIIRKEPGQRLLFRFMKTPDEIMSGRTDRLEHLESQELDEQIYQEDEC
Chain of SPIB (Q01892 whole entry): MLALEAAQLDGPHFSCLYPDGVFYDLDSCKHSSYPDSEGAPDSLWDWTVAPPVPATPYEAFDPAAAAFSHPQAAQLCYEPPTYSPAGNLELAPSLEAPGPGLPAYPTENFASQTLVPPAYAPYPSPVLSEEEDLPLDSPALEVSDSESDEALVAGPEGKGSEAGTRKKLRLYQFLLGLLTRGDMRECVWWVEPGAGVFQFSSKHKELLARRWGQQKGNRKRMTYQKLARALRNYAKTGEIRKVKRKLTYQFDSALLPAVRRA
Chain of ELF1 (P32519 whole entry): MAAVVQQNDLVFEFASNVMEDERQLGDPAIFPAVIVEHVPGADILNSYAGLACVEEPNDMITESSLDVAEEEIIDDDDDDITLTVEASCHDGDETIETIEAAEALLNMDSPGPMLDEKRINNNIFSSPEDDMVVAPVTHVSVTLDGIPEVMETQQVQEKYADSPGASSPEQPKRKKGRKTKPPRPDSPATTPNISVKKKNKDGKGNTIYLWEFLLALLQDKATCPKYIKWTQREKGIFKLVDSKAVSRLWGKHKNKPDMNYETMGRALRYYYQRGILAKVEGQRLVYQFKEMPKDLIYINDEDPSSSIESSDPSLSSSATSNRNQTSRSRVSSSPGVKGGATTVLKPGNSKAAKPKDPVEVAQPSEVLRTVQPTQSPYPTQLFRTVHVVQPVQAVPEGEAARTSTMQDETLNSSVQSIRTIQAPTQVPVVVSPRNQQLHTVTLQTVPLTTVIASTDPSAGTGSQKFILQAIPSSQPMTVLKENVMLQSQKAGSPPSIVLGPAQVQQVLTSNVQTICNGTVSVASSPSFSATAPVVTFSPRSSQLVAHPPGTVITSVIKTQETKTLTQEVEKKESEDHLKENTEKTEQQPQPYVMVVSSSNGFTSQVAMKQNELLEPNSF
Chain of ETV1 (P50549 whole entry): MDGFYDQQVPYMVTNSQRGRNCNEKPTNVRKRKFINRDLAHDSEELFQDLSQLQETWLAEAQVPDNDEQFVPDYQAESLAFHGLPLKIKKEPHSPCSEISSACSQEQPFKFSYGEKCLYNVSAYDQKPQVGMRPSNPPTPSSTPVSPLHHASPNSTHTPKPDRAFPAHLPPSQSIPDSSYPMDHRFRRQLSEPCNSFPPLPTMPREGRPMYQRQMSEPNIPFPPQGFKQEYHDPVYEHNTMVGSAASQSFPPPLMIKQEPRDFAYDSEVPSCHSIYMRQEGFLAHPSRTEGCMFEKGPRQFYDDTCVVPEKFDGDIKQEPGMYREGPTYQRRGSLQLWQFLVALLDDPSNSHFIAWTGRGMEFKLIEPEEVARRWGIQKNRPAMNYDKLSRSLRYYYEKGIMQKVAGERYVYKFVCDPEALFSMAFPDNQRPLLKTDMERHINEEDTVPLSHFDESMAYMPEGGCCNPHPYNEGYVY

Q: Which binding signal (FLI1) does the source give for CCATGG here?
A: 1.08 fold enrichment (6-mer frequency, TF over GST control)

Q: And the binding signal (ELK1)?
A: 1.05 fold enrichment (6-mer frequency, TF over GST control)

Q: And the binding signal (ERG)?
A: 1.08 fold enrichment (6-mer frequency, TF over GST control)

Q: What about the binding signal (ELF1) of the same sequence?
A: 1 fold enrichment (6-mer frequency, TF over GST control)

Q: What about the binding signal (EHF) of the same sequence?
A: 1.06 fold enrichment (6-mer frequency, TF over GST control)

Q: And the binding signal (SPI1)?
A: 1.05 fold enrichment (6-mer frequency, TF over GST control)

Q: And the binding signal (ELK3)?
A: 1.06 fold enrichment (6-mer frequency, TF over GST control)

Q: What about the binding signal (ELF4) of the same sequence?
A: 1.06 fold enrichment (6-mer frequency, TF over GST control)

Q: What about the binding signal (ETV2) of the same sequence?
A: 1.05 fold enrichment (6-mer frequency, TF over GST control)

Q: What about the binding signal (ETV3L) of the same sequence?
A: 1.02 fold enrichment (6-mer frequency, TF over GST control)

Q: What about the binding signal (ETV6) of the same sequence?
A: 1.03 fold enrichment (6-mer frequency, TF over GST control)

Q: How did the binding signal (FLI1) turn out when TCAGCC was run?
A: 1 fold enrichment (6-mer frequency, TF over GST control)

Q: What about the binding signal (ELK1) of the same sequence?
A: 1.11 fold enrichment (6-mer frequency, TF over GST control)

Q: What about the binding signal (GABPA) of the same sequence?
A: 1.06 fold enrichment (6-mer frequency, TF over GST control)

Q: And the binding signal (SPIB)?
A: 1.05 fold enrichment (6-mer frequency, TF over GST control)

Q: And the binding signal (ELK3)?
A: 1.13 fold enrichment (6-mer frequency, TF over GST control)

Q: What about the binding signal (ELF4) of the same sequence?
A: 1.11 fold enrichment (6-mer frequency, TF over GST control)

Q: What about the binding signal (ELK4) of the same sequence?
A: 1.02 fold enrichment (6-mer frequency, TF over GST control)

Q: What about the binding signal (ETV2) of the same sequence?
A: 1.03 fold enrichment (6-mer frequency, TF over GST control)

Q: And the binding signal (ELF3)?
A: 1 fold enrichment (6-mer frequency, TF over GST control)

Q: What about the binding signal (ETV1) of the same sequence?
A: 1.02 fold enrichment (6-mer frequency, TF over GST control)

Q: What about the binding signal (ETV3L) of the same sequence?
A: 1.02 fold enrichment (6-mer frequency, TF over GST control)

Q: And the binding signal (ETV6)?
A: 1.01 fold enrichment (6-mer frequency, TF over GST control)
